Assay outcomes deposited in PubChem BioAssay by National Center for Advancing Translational Sciences (NCATS).
Compounds with a hit are over-represented: about 2.4% of the library has one in this group of screens.
D2 ag-1 = Beta-Arrestin HTS for Positive Allosteric Modulators of the Human D2 Dopamine Receptor: Agonists | D(2) dopamine receptor (Homo sapiens), P14416 | DiscoveRx PathHunter D2 beta-arrestin, luminescence, 90 min; 100% = 57 uM dopamine signal | activation, % (no concentration beside the values) | 360,000 compounds, 0.084% hits; in the data active = activation above about 40%; inconclusive = between about 15% and that limit
Target sequence (P14416 whole entry, looked up): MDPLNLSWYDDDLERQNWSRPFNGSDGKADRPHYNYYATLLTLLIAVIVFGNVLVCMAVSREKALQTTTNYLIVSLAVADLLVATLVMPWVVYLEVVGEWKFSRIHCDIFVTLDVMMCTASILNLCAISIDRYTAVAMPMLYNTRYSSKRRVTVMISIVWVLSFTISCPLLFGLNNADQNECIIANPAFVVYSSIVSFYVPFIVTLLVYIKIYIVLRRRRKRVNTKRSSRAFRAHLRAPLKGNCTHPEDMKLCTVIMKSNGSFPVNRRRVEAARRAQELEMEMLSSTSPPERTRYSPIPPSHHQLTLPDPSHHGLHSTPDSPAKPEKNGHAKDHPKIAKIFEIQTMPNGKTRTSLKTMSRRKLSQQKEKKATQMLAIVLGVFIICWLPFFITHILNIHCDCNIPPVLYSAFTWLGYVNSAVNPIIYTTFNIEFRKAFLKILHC
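DiscoveRx PathHunter D2 beta-arrestin cells (2,100/well) attached overnight, then compound-stimulated 90 min at 37 C in HBSS/10 mM HEPES/0.1% Tween-20 buffer; beta-galactosidase complementation read by luminescence after 1 h at ambient temperature. Dopamine 57 uM final (EC100) as control.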
D2 PAM-1 = HTS Assay for Positive Allosteric Modulators of the Human D2 Dopamine Receptor: Primary Screen for Potentiators | D(2) dopamine receptor (Homo sapiens), P14416 | HEK293 T-REx D2, calcium flux, EC20 dopamine potentiation | potentiation, % at 10 µM | 340,000 compounds, 0.34% hits;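 active = potentiation over 3 SD above the plate norm, cut at about 30% in these data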; also: 0% is about no effect
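Calcium flux readout, no-wash dye, 1 read/s. Inducible HEK293 Trex D2 line, overnight 30 C. Compound alone 180 s (agonist flags), then EC20 dopamine, another 180 s to score potentiation.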
D2 PAM-2 = Beta-Arrestin HTS for Positive Allosteric Modulators of the Human D2 Dopamine Receptor: Potentiators; potentiation, % (concentration not given with the values); AID 624464, 2012; D(2) dopamine receptor (Homo sapiens), P14416; 360,000 compounds, 0.23% hits; DiscoveRx D2 beta-arrestin cells, luminescence, 90 min; 100% = 57 uM dopamine signal; in the data active = potentiation above about 50%; inconclusive = mostly about 30% to 49%
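D2 cells co-treated with compound plus 50 nM dopamine (EC20) for 90 min at 37 deg C to detect potentiation. Beta-arrestin recruitment was read as enzyme-fragment luminescence after 1 h at ambient temperature. Full response was set by 57 uM dopamine.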
D2 ag-2 = HTS Assay for Allosteric Agonists of the Human D2 Dopamine Receptor: Primary Screen for Agonists; HEK293 T-REx D2 cells, calcium flux agonist mode; activation, % at 2 µM; 340,000 compounds, 0.53% hits; AID 485358, 2010;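 active = activation over 3 SD above normal in the single-dose calcium agonist read, cut at about 30% in these data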; also: 0% is about no effect
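Agonism scored from kinetic calcium signal (1 read/sec, 180 s) following compound pin transfer, after a 10 s baseline. Cells: HEK293 Trex line expressing inducible D2 receptor coupled to calcium, dye-loaded after overnight culture at 30 C.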
D2 antagonist = HTS Assay for Allosteric Antagonists of the Human D2 Dopamine Receptor: Primary Screen for Antagonists | HEK293 TREx D2 cells, calcium flux, dopamine EC80 | inhibition, % at 10 µM | 340,000 compounds, 2% hits | AID 485344, 2010; in the data active = inhibition above about 30%; inactive = below that, where a call was filed; also: 0% is about no effect
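Read-out: kinetic calcium fluorescence (1 cycle/s) in inducible HEK293 T-REx D2 cells after an EC80 dopamine addition that followed 180 s compound preincubation. Loss of the dopamine response indicates antagonism.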
D3 arrestin ag = qHTS of D3 Dopamine Receptor Agonist: D3 Dopamine Receptor B-arrestin Agonist Confirmatory Assay; shares compounds with D2 ag-2; DiscoveRx D3 beta-arrestin cells, luminescence, 90 min; Potency, µM (series often up to 76.9 µM), without a hit: at the highest dose activation, hits mostly activators; 2,300 compounds, 4% hits; AID 720506, 2013;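 also: potency is read from the fitted curve at half-maximal effect; 100% = dopamine control response; nearly all actives have a fitted effect of over 70% in size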
D2 ag-3 = qHTS of D3 Dopamine Receptor Agonist: D2 Dopamine Receptor B-arrestin Agonist Counterscreen; shares compounds with D2 ag-2; DiscoveRx PathHunter D2 beta-arrestin, luminescence, 90 min; response scale: percent relative to full dopamine signal; Potency, µM (series often up to 76.9 µM), without a hit: at the top dose activation, most hits filed as activators; 2,300 compounds, 5.9% hits; also: potency is read from the fitted curve at half-maximal effect; % of control where 0% means no effect; nearly all actives have a fitted effect of over 70% in size
Starred values were filed as active, the others as inactive; u = inconclusive; x = no result shown. Unless noted, calls follow the shape of the dose curve; as a rule, active = well fitted activation curve with a large enough effect; inconclusive = small, poorly fitted or top-dose-only effect; inactive = flat fitted curve, though single readings scatter.

SMILES	D2 ag-1	D2 PAM-1	D2 PAM-2	D2 ag-2	D2 antagonist	D3 arrestin ag	D2 ag-3
CCOC(=O)c1cc(-c2ccc(C)cc2)n(CC(=O)Nc2ccccc2F)c1C	x	17	x	0	x	x	x
CCc1nn(CC(=O)Nc2cccc(C(C)=O)c2)c(=O)c2cc3sccc3n12	x	1	x	0	x	x	x
CC(C)(C)C1CCc2c(sc(NC(=O)CCC(=O)O)c2C(=O)Nc2ccccc2C(F)(F)F)C1 (stereo not given)	x	17	x	2	x	x	x
COC(=O)c1cnc(N2CCN(c3ccc(OC)cc3)CC2)c2ccccc12	x	9	x	-1	x	x	x
COC(=O)c1c(NC(=O)Cc2cccs2)sc2c1CCCC2	-3	3	3	0	-2	x	x
COc1ccc(/C=C/CN2CCCC(CCC(=O)NCc3ccc(F)c(F)c3)C2)cc1 (stereo not given)	-1	-15	-15	0	-45	x	x
Cc1nc2cc(-c3cccc(F)c3)nn2c(C)c1CCC(=O)Nc1ccccc1C(N)=O	x	6	x	x	x	x	x
Cc1ccc2[nH]c(=O)c3cc(C(=O)N(C)Cc4ccco4)sc3c2c1	-6	-12	-1	82*	-11	-3%	-3%
COc1ccc(/C=N/NC(=O)c2nnn(-c3nonc3N)c2CN(C)C2CCCCC2)cc1	-1	-18	-27	56*	-3	0%	-4%
Cc1cccc(/C(N)=N/OC(=O)c2ccc(F)cc2)c1	13	-6	-19	0	2	x	x
O=C(NC(=S)Nc1ccc(CN2CCOCC2)cc1)c1ccc([N+](=O)[O-])cc1Cl	1	0	-16	6	16	x	x
Cc1c(C)n(C)c2ccc(C(=O)N3CCN(c4ccccn4)CC3)cc12	11	-21	11	56*	31*	u	20%
Cc1ccc(NC(=O)Cn2nc(N3CCN(c4ccccc4)CC3)ccc2=O)cc1F	x	-3	x	0	x	x	x
Cn1c(SCC(=O)Nc2ccc(N3CCOCC3)c(Cl)c2)nnc1-c1ccccc1	1	x	-4	x	x	x	x
O=C(CN1CCN(c2ccccn2)CC1)Nc1ccc(F)cc1F	11	-17	-1	59*	25	30%	u
Cc1ccsc1CN1CCN(c2ccccn2)CC1	50*	-24	u	79*	77*	u	2.5µM*
Cn1c(=O)c(Oc2ccc(F)cc2)c(O)c2ccccc21	9	-16	11	50*	3	3%	-2%
FC(F)(F)c1ccc(Cl)c(NC2=NCCCCC2)c1	-6	-19	-10	53*	11	-1%	13%
Fc1ccc(F)c(CN2CCN(c3ncccn3)CC2)c1	78*	-22	64*	64*	79*	u	3.2µM*
O=S(=O)(NCC(c1ccco1)S(=O)(=O)c1ccccc1)c1cc(F)ccc1F (stereo not given)	x	2	x	1	x	x	x
O=C(C1CC1)N1CCc2cc(Br)cc(S(=O)(=O)N3CCN(c4ccccc4)CC3)c21	x	-2	x	1	x	x	x
Cc1ccc(N2C(=O)NC(NS(=O)(=O)c3ccc(Cl)cc3)(C(F)(F)F)C2=O)cc1C (stereo not given)	x	4	x	1	x	x	x
COc1ccc([C@H]2CC(=O)C=C(c3ccccc3Oc3ccccc3)C2)cc1	-5	-12	-5	0	7	-13%	3%
COc1ccc(S(=O)(=O)N2CCC(N3CCN(Cc4ccccc4)CC3)CC2)cc1	14	-20	-2	77*	74*	-9%	27%
COc1ccc(-n2c(=O)c3c4c(sc3n(Cc3cc(=O)n5c(C)cccc5n3)c2=O)CCC4)c(OC)c1	x	-1	x	x	x	x	x
SMILES	D2 ag-1	D2 PAM-1	D2 PAM-2	D2 ag-2	D2 antagonist	D3 arrestin ag	D2 ag-3
CCN(C(=O)CSc1nnc(-c2ccc(C)cc2)n1N)c1c(N)n(Cc2ccccc2)c(=O)[nH]c1=O	6	-1	-22	-1	-7	-5%	-6%
CCOc1cc(CN2CCN(c3ncccn3)CC2)ccc1OC	u	-36	-5	78*	77*	20%	u
CCOC(=O)N1CCc2c(sc3c2c(=O)n(Cc2ccccc2)c(=O)n3Cc2ccccc2Cl)C1	x	3	x	0	x	x	x
Cc1ccc(C)c(NC(=S)N2CCN(c3ccccn3)CC2)c1	-2	-5	-14	19	-16	0%	3%
COc1ccccc1CNC1CCN(Cc2ccccc2)CC1	-4	x	-14	x	x	x	x
COc1ccc(NS(=O)(=O)c2cccc(C(=O)N3CCC3)c2)cc1	-4	-5	-7	16	-33	4%	-5%
COc1ccc(Cl)cc1NC(=O)CN(C)C(=O)Cc1ccc2c(c1)CCC2	-6	-10	-36	-1	-31	x	x
CCOC(=O)C1(CCOc2ccccc2)CCN(CCCn2cccn2)CC1	2	-21	-13	57*	77*	8%	18%
CC(C)CN1CCC(=O)N([C@H](CN=[N+]=[N-])Cc2ccccc2)CC1	-2	-4	-4	0	-6	x	x
O=C(c1sccc1Cl)N1CCN(Cc2ccc3c(c2)OCO3)CC1	5	-25	-15	50*	67*	-7%	3%
CCC(=O)Nc1ccc2c(c1)nc(CCN1CCC(C)CC1)n2C	-4	-1	-13	0	14	x	x
CCS(=O)(=O)N1CCc2cc(C(=O)NCc3ccc(Cl)cc3)ccc21	x	-12	x	19	x	x	x
O=c1cc(CN2CCN(Cc3ccccc3)CC2)c2ccc(O)cc2o1	-5	-19	-24	-1	4	x	x
CCOC(=O)C1CCN(CC(=O)Nc2c(C(=O)OC)[nH]c3ccc(Cl)cc23)CC1	8	x	10	0	-12	x	x
